Data: PubChem BioAssay AID1159580 (chemical genetic matrix, 2015)
About 2,000 (36%) of roughly 5,500 compounds were called active. Roughly 18% stayed inconclusive and do not appear here. Cut-off read from the data, not from the text of the source: active = normalized growth mostly below about 0.91 (no sharp cut-off); inconclusive = no clear call, values can overlap the other calls; inactive = mostly above about 0.92. This is one part of the list.

Assay: chemical genetic growth profiling, strain panel (AID 1159580);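 note: tested at 20 µM; growth read once vehicle control cultures reached saturation at 30 °C; 1 = growth at the plate median or of vehicle wells; lower values mean less growth of the strain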
Conditions: growth OD

Measured: normalized growth

CCCC(C)C1(CC)C(=O)NC(=O)NC1=O (configuration not stated)
inactive: S. cerevisiae deletion strains, locus YJR075W, strain HOC1, stronger effect = lower value 1.04 | S. cerevisiae deletion strains, locus YKL009W, strain mrt4, stronger effect = lower value 1.03 | S. cerevisiae deletion strains, locus YKL068W, stronger effect = lower value 1.01 | S. cerevisiae deletion strains, locus YKL085W, strain MDH1 (second series), stronger effect = lower value 1.02 | S. cerevisiae deletion strains, locus YKL085W, strain MDH1, stronger effect = lower value 1.02 | S. cerevisiae deletion strains, locus YKL160W, strain elf1, stronger effect = lower value 1 | S. cerevisiae deletion strains, locus YKL190W, strain CNB1, stronger effect = lower value 1.02 | S. cerevisiae deletion strains, locus YKR001C, strain vps1, stronger effect = lower value 1.03 | S. cerevisiae deletion strains, locus YKR026C, strain gcn3, stronger effect = lower value 0.998 | S. cerevisiae deletion strains, locus YKR091W, strain srl3, stronger effect = lower value 1 | S. cerevisiae deletion strains, locus YLL001W, strain dnm1, stronger effect = lower value 0.994 | S. cerevisiae deletion strains, locus YLL026W, stronger effect = lower value 1 | S. cerevisiae deletion strains, locus YLL041C, strain sdh2, stronger effect = lower value 1 | S. cerevisiae deletion strains, locus YLR027C, strain aat2, stronger effect = lower value 0.998 | S. cerevisiae deletion strains, locus YLR039C, strain RIC1, stronger effect = lower value 1.1 | S. cerevisiae deletion strains, locus YLR058C, strain SHM2, stronger effect = lower value 1.01 | S. cerevisiae deletion strains, locus YLR102C, strain apc9, stronger effect = lower value 1.02 | S. cerevisiae deletion strains, locus YLR113W, strain HOG1, stronger effect = lower value 0.985 | S. cerevisiae deletion strains, locus YLR221C, strain rsa3, stronger effect = lower value 1 | S. cerevisiae deletion strains, locus YLR258W, strain gsy2, stronger effect = lower value 1 | S. cerevisiae deletion strains, locus YLR262C, strain YPT6 (second series), stronger effect = lower value 1.02 | S. cerevisiae deletion strains, locus YLR262C, strain YPT6, stronger effect = lower value 1.11 | S. cerevisiae deletion strains, locus YLR268W, strain sec22, stronger effect = lower value 1.01 | S. cerevisiae deletion strains, locus YLR320W, strain mms22, stronger effect = lower value 1.01 | S. cerevisiae deletion strains, locus YLR330W, strain CHS5, stronger effect = lower value 1.01 | S. cerevisiae deletion strains, locus YLR342W, strain FKS1 (second series), stronger effect = lower value 1.04 | S. cerevisiae deletion strains, locus YLR342W, strain FKS1, stronger effect = lower value 1 | S. cerevisiae deletion strains, locus YLR357W, strain rsc2, stronger effect = lower value 0.984 | S. cerevisiae deletion strains, locus YLR370C, strain arc18, stronger effect = lower value 1 | S. cerevisiae deletion strains, locus YLR371W, strain rom2, stronger effect = lower value 1.02 | S. cerevisiae deletion strains, locus YLR384C, strain iki3, stronger effect = lower value 0.996 | S. cerevisiae deletion strains, locus YLR418C, strain cdc73, stronger effect = lower value 1.05 | S. cerevisiae deletion strains, locus YML016C, strain PPZ1, stronger effect = lower value 1.01 | S. cerevisiae deletion strains, locus YML032C, strain rad52, stronger effect = lower value 1.02 | S. cerevisiae deletion strains, locus YML120C, strain ndi1, stronger effect = lower value 1.02 | S. cerevisiae deletion strains, locus YML124C, strain tub3, stronger effect = lower value 1.02 | S. cerevisiae deletion strains, locus YMR058W, strain fet3, stronger effect = lower value 1.01 | S. cerevisiae deletion strains, locus YMR078C, strain ctf18, stronger effect = lower value 1.02 | S. cerevisiae deletion strains, locus YMR125W, strain sto1, stronger effect = lower value 0.996 | S. cerevisiae deletion strains, locus YMR129W, stronger effect = lower value 0.997 | S. cerevisiae deletion strains, locus YMR205C, strain PFK2, stronger effect = lower value 0.992 | S. cerevisiae deletion strains, locus YMR223W, strain ubp8, stronger effect = lower value 1.04 | S. cerevisiae deletion strains, locus YMR231W, strain pep5, stronger effect = lower value 1 | S. cerevisiae deletion strains, locus YMR263W, strain SAP30, stronger effect = lower value 1.02 | S. cerevisiae deletion strains, locus YMR307W, strain GAS1, stronger effect = lower value 1.12 | S. cerevisiae deletion strains, locus YNL067W, strain RPL9B, stronger effect = lower value 1.01 | S. cerevisiae deletion strains, locus YNL071W, strain lat1, stronger effect = lower value 1.01 | S. cerevisiae deletion strains, locus YNL128W, strain TEP1, stronger effect = lower value 1.02 | S. cerevisiae deletion strains, locus YNL153C, strain GIM3, stronger effect = lower value 1 | S. cerevisiae deletion strains, locus YNL183C, strain NPR1, stronger effect = lower value 0.922 | S. cerevisiae deletion strains, locus YNL209W, strain ssb2, stronger effect = lower value 1 | S. cerevisiae deletion strains, locus YNL233W, strain BNI4, stronger effect = lower value 1.01 | S. cerevisiae deletion strains, locus YNL248C, strain rpa49, stronger effect = lower value 1 | S. cerevisiae deletion strains, locus YNL250W, strain rad50, stronger effect = lower value 1.02 | S. cerevisiae deletion strains, locus YNL271C, strain bni1, stronger effect = lower value 1.03 | S. cerevisiae deletion strains, locus YNL298W, strain CLA4, stronger effect = lower value 1.03 | S. cerevisiae deletion strains, locus YNL307C, strain MCK1, stronger effect = lower value 1.03 | S. cerevisiae deletion strains, locus YNL322C, strain KRE1 (second series), stronger effect = lower value 0.997 | S. cerevisiae deletion strains, locus YNL322C, strain KRE1, stronger effect = lower value 1.01 | S. cerevisiae deletion strains, locus YNR049C, strain mso1, stronger effect = lower value 0.998 | S. cerevisiae deletion strains, locus YNR052C, strain pop2, stronger effect = lower value 1.02 | S. cerevisiae deletion strains, locus YOL006C, strain TOP1, stronger effect = lower value 1.07 | S. cerevisiae deletion strains, locus YOL012C, strain htz1 1.23 | S. cerevisiae deletion strains, locus YOL147C, strain pex11, stronger effect = lower value 1 | S. cerevisiae deletion strains, locus YOR001W, strain rrp6, stronger effect = lower value 0.999 | S. cerevisiae deletion strains, locus YOR061W, strain CKA2, stronger effect = lower value 1.02 | S. cerevisiae deletion strains, locus YOR069W, strain VPS5, stronger effect = lower value 1.01 | S. cerevisiae deletion strains, locus YOR070C, strain gyp1, stronger effect = lower value 1 | S. cerevisiae deletion strains, locus YOR080W, strain dia2, stronger effect = lower value 0.998 | S. cerevisiae deletion strains, locus YOR083W, strain WHI5, stronger effect = lower value 1.01 | S. cerevisiae deletion strains, locus YOR106W, strain vam3, stronger effect = lower value 1.02 | S. cerevisiae deletion strains, locus YOR136W, strain idh2, stronger effect = lower value 1.02 | S. cerevisiae deletion strains, locus YOR144C, strain elg1, stronger effect = lower value 1.01 | S. cerevisiae deletion strains, locus YOR184W, strain ser1, stronger effect = lower value 1.06 | S. cerevisiae deletion strains, locus YOR231W, strain MKK1, stronger effect = lower value 0.996 | S. cerevisiae deletion strains, locus YOR265W, strain rbl2, stronger effect = lower value 1 | S. cerevisiae deletion strains, locus YOR270C, strain vph1, stronger effect = lower value 1.01 | S. cerevisiae deletion strains, locus YOR290C, strain snf2, stronger effect = lower value 1.02 | S. cerevisiae deletion strains, locus YOR316C, strain cot1, stronger effect = lower value 1.03 | S. cerevisiae deletion strains, locus YPL051W, strain arl3, stronger effect = lower value 1.01 | S. cerevisiae deletion strains, locus YPL055C, strain LGE1, stronger effect = lower value 1.04 | S. cerevisiae deletion strains, locus YPL078C, strain atp4, stronger effect = lower value 0.999 | S. cerevisiae deletion strains, locus YPL106C, strain sse1, stronger effect = lower value 0.996 | S. cerevisiae deletion strains, locus YPL240C, strain hsp82, stronger effect = lower value 1.02 | S. cerevisiae deletion strains, locus YPL241C, strain CIN2, stronger effect = lower value 1.01 | S. cerevisiae deletion strains, locus YPL256C, strain CLN2, stronger effect = lower value 0.981 | S. cerevisiae deletion strains, locus YPR119W, strain clb2, stronger effect = lower value 1.01 | S. cerevisiae deletion strains, locus YPR141C, strain kar3, stronger effect = lower value 1.02 | S. cerevisiae deletion strains, locus YPR163C, strain tif3, stronger effect = lower value 1.01 | S. cerevisiae deletion strains, locus YPR167C, strain met16, stronger effect = lower value 1.02 | S. cerevisiae deletion strains, strain wtn01, stronger effect = lower value 1.02 | S. cerevisiae strains, strain wild type, stronger effect = lower value 1.01
